According to the supplement of paper PMC6089552:
Among all 3,200 compounds or so, about 300 (9.4%) showed activity. What follows is part of a selection rich in actives, with near analogues and random picks from the rest. A number with no mark means an inactive call.

System: A673/TR/shEF
Experiment: cell viability (LOESS-normalised, relative to median of negative controls) (log2 ratio); higher = more viable cells (less compound effect), active = hit call of the paper (over 3 MAD below the median)
Conditions: treatment time: 72 h
Summary of the method: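 A673/TR/shEF Ewing sarcoma cells were plated at 1,500 per well in 384-well plates and cultured with or without doxycycline, added 24 h before compounds, to induce EWS-FLI1 shRNA knockdown. Library compounds at two or more concentrations, alongside DMSO controls, were applied for three days. Cell viability was measured by CellTiter-Glo luminescence on an Envision reader. Readings were LOESS-corrected per plate, divided by the median of negative controls and log2-transformed, and hits were wells lying at least three median absolute deviations from the median of all screened wells.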

[1] = 0.25 µM, library screen: screen1, EWS-FLI1 expression: high (no doxycycline)
[2] = 0.25 µM, library screen: screen1, EWS-FLI1 expression: low (doxycycline-induced shRNA knockdown)
[3] = 2.5 µM, library screen: screen1, EWS-FLI1 expression: high (no doxycycline)
[4] = 2.5 µM, library screen: screen1, EWS-FLI1 expression: low (doxycycline-induced shRNA knockdown)
[5] = 0.103 µM, library screen: screen3, EWS-FLI1 expression: high (no doxycycline)
[6] = 0.103 µM, library screen: screen3, EWS-FLI1 expression: low (doxycycline-induced shRNA knockdown)
[7] = 0.308 µM, library screen: screen3, EWS-FLI1 expression: high (no doxycycline)
[8] = 0.308 µM, library screen: screen3, EWS-FLI1 expression: low (doxycycline-induced shRNA knockdown)
[9] = 0.926 µM, library screen: screen3, EWS-FLI1 expression: high (no doxycycline)
[10] = 0.926 µM, library screen: screen3, EWS-FLI1 expression: low (doxycycline-induced shRNA knockdown)
[11] = 2.8 µM, library screen: screen3, EWS-FLI1 expression: high (no doxycycline)
[12] = 2.8 µM, library screen: screen3, EWS-FLI1 expression: low (doxycycline-induced shRNA knockdown)
[13] = 8.3 µM, library screen: screen3, EWS-FLI1 expression: high (no doxycycline)
[14] = 8.3 µM, library screen: screen3, EWS-FLI1 expression: low (doxycycline-induced shRNA knockdown)
[15] = 25 µM, library screen: screen3, EWS-FLI1 expression: high (no doxycycline)
[16] = 25 µM, library screen: screen3, EWS-FLI1 expression: low (doxycycline-induced shRNA knockdown)
[17] = 0.25 µM, library screen: screen2, EWS-FLI1 expression: high (no doxycycline)
[18] = 0.25 µM, library screen: screen2, EWS-FLI1 expression: low (doxycycline-induced shRNA knockdown)
[19] = 2.5 µM, library screen: screen2, EWS-FLI1 expression: high (no doxycycline)
[20] = 2.5 µM, library screen: screen2, EWS-FLI1 expression: low (doxycycline-induced shRNA knockdown)

COc1c(O)cc2occ(-c3ccc(O)cc3)c(=O)c2c1O
cell viability (log2) [1]: 0.15
cell viability (log2) [2]: 0.0261
cell viability (log2) [3]: 0.0979
cell viability (log2) [4]: 0.0895

CC(=O)O[C@H]1CC[C@]2(C)[C@H]3CC=C4[C@@H]5CC(C)(C)CC[C@]5(C(=O)O)CC[C@@]4(C)[C@]3(C)CC[C@H]2C1(C)C
cell viability (log2) [1]: 0.0325
cell viability (log2) [2]: 0.0553
cell viability (log2) [3]: 0.0391
cell viability (log2) [4]: 0.0458

Cc1nnc(C(C)C)n1C1C[C@H]2CC[C@@H](C1)N2CC[C@H](NC(=O)C1CCC(F)(F)CC1)c1ccccc1 (stereo partly drawn)
cell viability (log2) [5]: 0.00773
cell viability (log2) [6]: 0.0537
cell viability (log2) [7]: 0.179
cell viability (log2) [8]: 0.0864
cell viability (log2) [9]: 0.11
cell viability (log2) [10]: 0.0142
cell viability (log2) [11]: 0.152
cell viability (log2) [12]: 0.0241
cell viability (log2) [13]: 0.00455
cell viability (log2) [14]: 0.0886
cell viability (log2) [15]: 0.0767
cell viability (log2) [16]: 0.0769

C=C1C(=O)OC2CC1C(OC(C)=O)C/C(C)=C/CC/C(C)=C\CCC2(C)O (stereo not drawn)
cell viability (log2) [1]: 0.18
cell viability (log2) [2]: 0.0249
cell viability (log2) [3]: 0.0625
cell viability (log2) [4]: -0.139

O=C1c2ccc(O)cc2OC(c2cc(O)c(O)c(O)c2)C1O (stereo not drawn)
cell viability (log2) [1]: 0.0896
cell viability (log2) [2]: 0.0484
cell viability (log2) [3]: 0.165
cell viability (log2) [4]: 0.11

Nc1nc(Cl)nc2c1ncn2[C@@H]1O[C@H](COP(=O)(O)OP(=O)(O)OP(=O)(O)O)[C@H](O)C1O (stereo partly drawn)
cell viability (log2) [17]: 0.146
cell viability (log2) [18]: 0.0571
cell viability (log2) [19]: 0.0213
cell viability (log2) [20]: 0.0355

Nc1ncnc2c1ncn2[C@H]1C[C@H](O)[C@@H](CO)O1
cell viability (log2) [1]: 0.0888
cell viability (log2) [2]: 0.137
cell viability (log2) [3]: 0.0495
cell viability (log2) [4]: 0.162

Nc1nc(Cl)nc2c1ncn2[C@@H]1O[C@H](CO)[C@@H](O)[C@@H]1F
cell viability (log2) [5]: 0.0438
cell viability (log2) [6]: 0.0567
cell viability (log2) [7]: 0.104
cell viability (log2) [8]: 0.0694
cell viability (log2) [9]: -0.027
cell viability (log2) [10]: 0.0481
cell viability (log2) [11]: -0.287 (active)
cell viability (log2) [12]: 0.0753
cell viability (log2) [13]: -1.27 (active)
cell viability (log2) [14]: -0.0627
cell viability (log2) [15]: -3.63 (active)
cell viability (log2) [16]: -0.69 (active)

Nc1nc(Cl)nc2c1ncn2[C@H]1C[C@H](O)[C@@H](CO)O1
cell viability (log2) [5]: 0.0389
cell viability (log2) [6]: -0.0254
cell viability (log2) [7]: 0.0133
cell viability (log2) [8]: 0.0217
cell viability (log2) [9]: 0.0147
cell viability (log2) [10]: 0.0591
cell viability (log2) [11]: -0.0664
cell viability (log2) [12]: 0.0972
cell viability (log2) [13]: -0.402 (active)
cell viability (log2) [14]: -0.0455
cell viability (log2) [15]: -1.32 (active)
cell viability (log2) [16]: -0.402 (active)

Nc1nc(Cl)nc2c1ncn2[C@@H]1O[C@H](CO)[C@@H](O)[C@H]1O
cell viability (log2) [17]: 0.323
cell viability (log2) [18]: 0.0766
cell viability (log2) [19]: 0.0971
cell viability (log2) [20]: -0.0176

OC[C@H]1O[C@@H](n2cnc3c(NC4CCCC4)nc(Cl)nc32)[C@H](O)[C@@H]1O
cell viability (log2) [17]: 0.143
cell viability (log2) [18]: 0.038
cell viability (log2) [19]: 0.169
cell viability (log2) [20]: 0.0636
